NRP1-CendR mod = modulators of CendR peptide binding to NRP-1, primary screen, biochemical, fluorescence polarization, uHTS; FAM-RPARPAR peptide binding to NRP-1; inhibition, % at 25 µM; Neuropilin-1 (Homo sapiens), O14786; hit rate 0.85% among 360,000;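 active = inhibition or corrected inhibition above about 18%, plus a signal ratio from 0.5 to 1.5, limit read from the data, passing the limit was not always enough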
SKN-1 inh = suppressors of acrylamide-induced Pgst-4::GFP reporter in worms, primary screen, SKN-1 inhibitor project, whole organism, uHTS, GFP/RFP fluorescence ratio, strain VP596; hit rate 0.49% among 360,000; inhibition, % at 21.8 µM; C. elegans VP596 Pgst-4::GFP/RFP ratio, 24 h; AID 624304, 2012;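 active = interference check ratio from 0.5 to 1.5 plus GFP to RFP signal ratio inhibition reaching or exceeding a fixed threshold, cut at about 30% in these data, passing the limit was not always enough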
MPTP inh = mitochondrial permeability transition pore inhibitors, primary screen, biochemical, isolated mouse mitochondria, absorbance. hit rate 1.4% among 360,000. Ca2+ swelling absorbance, 30 min. inhibition, % at 10 µM;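 active = inhibition of 50% or more, scaled per plate between neutral and stimulator controls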
ATG4B inhibitor = ATG4B protease inhibitors, primary screen, biochemical, fluorescence, uHTS. Cysteine protease ATG4B (Homo sapiens), Q9Y4P1. ATG4B cleavage of LC3-PLA2, NBD-HPC fluorescence, 1 h. inhibition, % at 8.33 µM. hit rate 0.51% among 340,000. AID 504462, 2011; in the data active = inhibition above about 40%
Target sequence (Q9Y4P1 whole entry, looked up): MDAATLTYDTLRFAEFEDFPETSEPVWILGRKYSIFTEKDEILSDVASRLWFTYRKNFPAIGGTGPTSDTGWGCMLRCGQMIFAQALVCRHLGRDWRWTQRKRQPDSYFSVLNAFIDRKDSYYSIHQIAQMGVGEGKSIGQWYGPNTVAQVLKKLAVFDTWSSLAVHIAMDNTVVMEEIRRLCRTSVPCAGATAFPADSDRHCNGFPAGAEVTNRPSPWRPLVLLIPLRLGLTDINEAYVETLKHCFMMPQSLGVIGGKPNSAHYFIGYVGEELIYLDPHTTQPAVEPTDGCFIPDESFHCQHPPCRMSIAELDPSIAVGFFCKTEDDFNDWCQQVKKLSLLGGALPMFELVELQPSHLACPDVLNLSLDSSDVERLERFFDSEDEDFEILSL
CFTR F508del cor = F508del CFTR correction, initial screen, CFBE line, single point; AID 720511, 2013; activity (quench increase), % at 7.58 µM; hit rate 0.36% among 350,000; CFBE cells, YFP halide quenching; stimulated with forskolin plus potentiator P3; % fluorescence drop versus neutral controls;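 active = mean added fluorescence quench of at least 8% versus neutral control, with both replicates also reaching 8%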;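 note: cells transiently co-express mutant CFTR-F508del with the halide-sensitive YFP; corrector assay measuring rescue of mutant channel to the surface after 24 h compound exposure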
Of the large screens only hits and unclear results are named; the others gave an inactive call. Compounds with a hit are over-represented: about 2.7% of the library has one in this group of screens.

Cc1cccc(-c2nsc(SCC(=O)Nc3nccs3)n2)c1	none (no result: CFTR F508del cor)
CNc1nc(-c2ccc3c(c2)CCN3C(=O)c2ccccc2F)cs1	NRP1-CendR mod 24.4
CCOc1ccccc1C(=O)NC1CCN(Cc2ccccc2)CC1	none
Cc1ccc(N2CCN(S(=O)(=O)N3CCCCC3)CC2)cc1C	NRP1-CendR mod 31
N/C(=N\OC(=O)c1ccc(Cl)cc1Cl)c1cccnc1	SKN-1 inh 54 (no result: CFTR F508del cor)
COc1ccc(NC(=O)N(C)C[C@@H]2Oc3cc(C#CCC(C)C)ccc3S(=O)(=O)N([C@@H](C)CO)C[C@@H]2C)cc1	none (no result: NRP1-CendR mod, SKN-1 inh, MPTP inh, ATG4B inhibitor)
CCCc1cc(-c2nc(-c3ccc(Cl)cc3)cs2)ccn1	SKN-1 inh 55.5 (no result: CFTR F508del cor)
O=C(CCN1CCCCC1)NCC[C@H]1CC[C@@H](NS(=O)(=O)c2cccc(F)c2)[C@@H](CO)O1	none (no result: NRP1-CendR mod, SKN-1 inh, MPTP inh, ATG4B inhibitor)
O=C1c2cccc3c(O)ccc(c23)C(=O)N1Cc1ccco1	CFTR F508del cor 27
CN(C)c1ccc(/C=C/c2cccc[n+]2[O-])cc1	none
COc1cccc(-c2ccc([C@H]3[C@@H](CO)N4C(=O)CN(C(=O)c5ccncc5)C[C@H]34)cc2)c1	none (no result: NRP1-CendR mod, SKN-1 inh, MPTP inh, ATG4B inhibitor)
CCOc1cc(C(N)=O)cc(Br)c1OC	SKN-1 inh 44 (no result: CFTR F508del cor)
COCCOC(=O)c1[nH]c2c(c1C)C(=O)CC(c1cc(OC)ccc1OC)C2 (stereo not drawn)	none
Cc1ccc(S(=O)(=O)NCC[C@@H]2CC[C@@H](NC(=O)CC3CC3)[C@H](CO)O2)cc1	none (no result: NRP1-CendR mod, SKN-1 inh, MPTP inh, ATG4B inhibitor)
O=C(CCNC(=O)c1ccc(Cl)cc1)NN1C(=O)NC2(CCCCC2)C1=O	NRP1-CendR mod 20
Fc1ccccc1Nc1ncnc2c1nnn2Cc1ccccc1	none
CC(=O)N1[C@@H]2c3ccc(-c4cccc(F)c4)c(=O)n3C[C@@H]2[C@@H](CO)[C@@H]1C(=O)NCC1CC1	none (no result: NRP1-CendR mod, SKN-1 inh, MPTP inh, ATG4B inhibitor)
CCOc1ccc2c(=O)c(Oc3ccccc3OCC)coc2c1	SKN-1 inh 36.1 (no result: CFTR F508del cor)
N#C[C@@H]1[C@H](c2ccc(-c3cccc(F)c3)cc2)[C@H](CO)N1C(=O)NC1CCCC1	CFTR F508del cor 8.6 (no result: NRP1-CendR mod, SKN-1 inh, MPTP inh, ATG4B inhibitor)
O=C(O)c1cc(-c2ccc3ccccc3n2)nc2ccccc12	none
CC1(C)CC1C(=O)Nc1ccc([N+](=O)[O-])cc1Br (stereo not drawn)	none (no result: CFTR F508del cor)
COc1cc(C(=O)NCc2ccccc2)cc(Br)c1OC	NRP1-CendR mod 21
Cc1ccc(S(=O)(=O)N(C)C[C@H]2Oc3ccc(N(C)C)cc3CC(=O)N([C@@H](C)CO)C[C@H]2C)cc1	none (no result: NRP1-CendR mod, SKN-1 inh, MPTP inh, ATG4B inhibitor)
COc1cccc(-c2cn(CC[C@@H]3CC[C@H](NC(=O)CC4CC4)[C@H](CO)O3)nn2)c1	none (no result: NRP1-CendR mod, SKN-1 inh, MPTP inh, ATG4B inhibitor)
COc1cc(OC)nc(NC(=O)COC(=O)c2cccc(Cl)c2)n1	NRP1-CendR mod 32
COc1ccc(CC(=O)Nc2ccc3c(c2)OCO3)cc1S(=O)(=O)N1CCOCC1	NRP1-CendR mod 21.7 (no result: CFTR F508del cor)
C[C@@H]1CCCCO[C@@H](CN(C)C(=O)c2ccccc2)[C@H](C)CN([C@H](C)CO)C(=O)c2cc(NS(C)(=O)=O)ccc2O1	none (no result: NRP1-CendR mod, SKN-1 inh, MPTP inh, ATG4B inhibitor)
Cc1ccc(S(=O)(=O)N2CCOCC2)cc1NC(=O)CSc1n[nH]c(N)n1	CFTR F508del cor 18
C[C@H]1CN([C@@H](C)CO)C(=O)c2cc(NS(=O)(=O)c3cn(C)cn3)ccc2O[C@@H]1CN(C)S(=O)(=O)c1ccc(Cl)cc1	none (no result: NRP1-CendR mod, SKN-1 inh, MPTP inh, ATG4B inhibitor)
C[C@@H]1CN([C@H](C)CO)C(=O)c2cc(NC(=O)Nc3ccc(F)cc3)ccc2O[C@@H](C)CCCCO[C@H]1CN(C)S(C)(=O)=O	none (no result: NRP1-CendR mod, SKN-1 inh, MPTP inh, ATG4B inhibitor)
CCN(CC)S(=O)(=O)c1ccc2c(c1)nc(SC(C)C(N)=O)n2-c1ccc(OC)cc1 (stereo not drawn)	SKN-1 inh 29 (no result: CFTR F508del cor)
COc1cccc(CNC(=O)C[C@H]2CC[C@H](NC(=O)C3CC3)[C@H](CO)O2)c1	none (no result: NRP1-CendR mod, SKN-1 inh, MPTP inh, ATG4B inhibitor)
C=CCn1c(SCC(=O)c2ccc(OC)cc2)nnc1-c1cc2cccc(OC)c2o1	none (no result: CFTR F508del cor)
CCC(=O)NCCCCNC(=O)CC	NRP1-CendR mod 33 (no result: CFTR F508del cor)
Cn1c(=O)c2c(nc(CN3CCOCC3)n2CCN2CCOCC2)n(C)c1=O	NRP1-CendR mod 27
Cc1ccc(NC(=O)CSCc2cc(=O)n3ccsc3n2)cc1	SKN-1 inh 34 (no result: CFTR F508del cor)
O=C(OCC(=O)N1CCc2ccccc21)c1c2c(nc3ccccc13)CCCC2	none (no result: CFTR F508del cor)
CCCCCCCCCOC(=O)C1N2C(=O)[C@@H](NC(=O)COc3ccccc3)[C@H]2SC1(C)C (stereo partly drawn)	NRP1-CendR mod 21.9
Cc1cccc2c(N=Nc3ccc(S(=O)(=O)Nc4ccc(Cl)cc4)cc3[N+](=O)[O-])c(O)[nH]c12	CFTR F508del cor 9.7
Cc1ccc2[nH]c(-c3ccccc3)cc(=O)c2c1	CFTR F508del cor 10
CCCNC(=O)C[C@H]1C[C@@H]2c3cc(NS(=O)(=O)c4ccc(OC)cc4)ccc3O[C@@H]2[C@H](CO)O1	none (no result: NRP1-CendR mod, SKN-1 inh, MPTP inh, ATG4B inhibitor)
O=C(Nc1nccs1)c1ccc2ccccc2n1	SKN-1 inh 57
CO[C@@H]1CN(C)C(=O)c2cc(NC(=O)Nc3c(C)noc3C)ccc2OC[C@@H](C)N(C)C[C@@H]1C	CFTR F508del cor 9.6 (no result: NRP1-CendR mod, SKN-1 inh, MPTP inh, ATG4B inhibitor)
CCNC(=O)C[C@@H]1CC[C@H]2[C@@H](COC[C@@H](O)CN2Cc2ccc(Cl)c(Cl)c2)O1	none (no result: NRP1-CendR mod, SKN-1 inh, MPTP inh, ATG4B inhibitor)
CC1CCCCC1NC(=O)CSc1ncnc2sccc12 (stereo not drawn)	NRP1-CendR mod 22 (no result: ATG4B inhibitor)
CCN1CCN(CCNC(=O)CCc2c(C)c3c(C)nn(-c4ccccc4)c3n(C)c2=O)CC1	none (no result: CFTR F508del cor)
C[C@@H]1CN([C@H](C)CO)C(=O)c2cc(NS(=O)(=O)c3cn(C)cn3)ccc2O[C@@H]1CN(C)S(=O)(=O)c1cn(C)cn1	none (no result: NRP1-CendR mod, SKN-1 inh, MPTP inh, ATG4B inhibitor)
COc1cc(C(=O)Nc2cc3c(cc2N2CCCCC2)n(C)c(=O)n3C)cc(OC)c1OC	NRP1-CendR mod 28
CC(C)NC(=O)N(C)C[C@@H]1OCCCC[C@H](C)Oc2ccc(NC(=O)c3ccncc3)cc2C(=O)N([C@@H](C)CO)C[C@H]1C	none (no result: NRP1-CendR mod, SKN-1 inh, MPTP inh, ATG4B inhibitor)

Compound activity deposited in PubChem BioAssay by several laboratories.
